These results are taken from PubChem BioAssay.

Activity calls are given as the source filed them. Unless noted, no rule for the calls is given here.

Experiment [1] is described as follows: compounds binding Alexa647 anti-His antibody – biochemical, small-molecule microarray, 635 nm fluorescence, artefact control for SMM control protein annotation, primary screen (AID 1128).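 Also: score merges feature fluorescence with signal-to-noise for each printed compound spot.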 The settings on record: higher = more signal.
Experiment [2] deals with Human papillomavirus type 1a E7 protein (residues 1-88). The experiment is described as follows: HPV1a E7 small-molecule binders, primary screen, biochemical, small-molecule microarray, residues 1-88, 635 nm (AID 1129). To be noted: small-molecule microarray binding, fluorescence 635 nm; higher = more signal.
The target of experiment [3] is Focal adhesion kinase 1 (Homo sapiens) (UniProt Q05397). The experiment is described as follows: PTK2 protein binding on printed compound slides – biochemical, small-molecule microarray, 635/667 nm fluorescence, BSA, DTT, primary screen (AID 1130).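 Also: composite of spot emission at 667 nm and signal to noise over triplicate slides.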 To be noted: 635 nm fluorescence, higher = more signal.
Focal adhesion kinase 1 (Homo sapiens), sequence (Q05397 whole entry, looked up): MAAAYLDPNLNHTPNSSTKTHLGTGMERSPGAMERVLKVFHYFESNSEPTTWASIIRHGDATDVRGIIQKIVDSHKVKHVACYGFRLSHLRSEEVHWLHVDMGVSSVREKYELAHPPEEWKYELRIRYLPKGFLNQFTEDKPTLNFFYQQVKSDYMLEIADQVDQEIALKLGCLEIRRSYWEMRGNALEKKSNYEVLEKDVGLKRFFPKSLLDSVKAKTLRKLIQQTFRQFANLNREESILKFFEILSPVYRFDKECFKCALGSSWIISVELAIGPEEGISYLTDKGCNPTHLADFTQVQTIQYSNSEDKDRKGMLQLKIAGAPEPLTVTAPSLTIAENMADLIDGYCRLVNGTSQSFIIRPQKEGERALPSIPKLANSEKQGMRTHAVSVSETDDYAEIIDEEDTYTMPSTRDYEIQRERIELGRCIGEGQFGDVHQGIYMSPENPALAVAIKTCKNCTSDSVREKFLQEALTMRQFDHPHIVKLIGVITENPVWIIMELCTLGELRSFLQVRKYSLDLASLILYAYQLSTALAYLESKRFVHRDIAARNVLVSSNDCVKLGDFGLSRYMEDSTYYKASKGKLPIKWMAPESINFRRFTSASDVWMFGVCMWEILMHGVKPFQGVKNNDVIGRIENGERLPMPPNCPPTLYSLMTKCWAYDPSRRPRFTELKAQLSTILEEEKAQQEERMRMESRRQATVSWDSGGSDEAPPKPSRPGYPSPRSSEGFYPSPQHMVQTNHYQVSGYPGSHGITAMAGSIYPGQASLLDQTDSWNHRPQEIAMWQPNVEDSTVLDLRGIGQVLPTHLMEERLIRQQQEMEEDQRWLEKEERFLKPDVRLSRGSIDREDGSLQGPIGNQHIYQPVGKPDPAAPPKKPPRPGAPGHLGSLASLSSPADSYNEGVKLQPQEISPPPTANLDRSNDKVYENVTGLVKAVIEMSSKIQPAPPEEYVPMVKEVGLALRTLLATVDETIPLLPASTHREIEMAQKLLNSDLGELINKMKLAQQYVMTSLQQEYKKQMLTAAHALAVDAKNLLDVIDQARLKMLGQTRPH
Experiment [4] concerns Fibrinogen (Alexa647-labelled). The experiment is described as follows: Alexa647-fibrinogen binding to printed small molecules – biochemical, small-molecule microarray, 635/667 nm fluorescence, artefact control for SMM control-protein annotation, profiling panel (AID 1131).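 Also: z-score merges 667 nm fluorescence with per-spot signal-to-noise over triplicate slides.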 To be noted: fibrinogen-A647 binding fluorescence, higher = more signal.
Experiment [5] has as its target Follistatin (Homo sapiens) (UniProt P19883). The experiment is described as follows: FST protein binding to printed compounds – biochemical, small-molecule microarray, 635/667 nm fluorescence, primary screen (AID 1132). The settings on record: 635 nm fluorescence, higher = more signal.
The target of experiment [6] is Fibroblast growth factor 2 (Homo sapiens) (UniProt P09038). The experiment is described as follows: basic fibroblast growth factor binding to printed compounds – biochemical, small-molecule microarray, 635/667 nm fluorescence, primary screen (AID 1133). The settings on record: FGF2, fluorescence 635/667, higher = more signal.
Fibroblast growth factor 2 (Homo sapiens), sequence (P09038 whole entry, looked up): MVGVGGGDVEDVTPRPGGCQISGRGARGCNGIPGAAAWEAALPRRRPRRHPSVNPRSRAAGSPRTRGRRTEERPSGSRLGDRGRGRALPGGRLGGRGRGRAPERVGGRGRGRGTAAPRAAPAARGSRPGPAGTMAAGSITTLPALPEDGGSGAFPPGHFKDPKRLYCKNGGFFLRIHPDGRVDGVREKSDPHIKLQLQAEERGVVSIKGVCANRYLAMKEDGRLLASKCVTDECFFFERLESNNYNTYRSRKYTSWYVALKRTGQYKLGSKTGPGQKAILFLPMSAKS
The nature of experiment [7]: JC-1 mitochondrial potential readout, lung cancer cells – cell-based, A549, JC-1 fluorescence, basal, 24 h, 100 nL, profiling panel (AID 1138).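 Also: A549 lung adenocarcinoma cells under basal conditions with no added stimulus; test concentration not given here.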 To be noted: higher = more signal.
The test system of another experiment is Lefty1. The experiment is described as follows: Lefty1 protein binding to printed compounds – biochemical, small-molecule microarray, 635/667 nm fluorescence, primary screen (AID 1139). To be noted: fluorescence 635/667, higher = more signal.
The test system of experiment [8] is wheat germ agglutinin (Triticum aestivum), Alexa647-labelled. The experiment is described as follows: Alexa647-WGA lectin binding to printed small molecules – biochemical, small-molecule microarray, 635/667 nm fluorescence, artefact control for SMM control-protein annotation, profiling panel (AID 1140).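 Also: score merges 667 nm feature emission with signal to noise over triplicate slides.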 To be noted: WGA-A647 binding, 635 nm fluorescence, higher = more signal.

Experiment [9] deals with Luciferin 4-monooxygenase (Photinus pyralis) (UniProt P08659). The experiment is described as follows: inhibition of purified Photinus pyralis luciferase – biochemical, luminescence, purified enzyme, 2006 set, primary screen (AID 1141).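 Also: cell-free assay with purified firefly luciferase at 100 ng per well in PBS; test concentration not given here.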 To be noted: purified firefly luciferase, SteadyGlo luminescence, 30 min; higher = more signal, called active from +8 up or from −8 down.
Luciferin 4-monooxygenase (Photinus pyralis), sequence (P08659 whole entry, looked up): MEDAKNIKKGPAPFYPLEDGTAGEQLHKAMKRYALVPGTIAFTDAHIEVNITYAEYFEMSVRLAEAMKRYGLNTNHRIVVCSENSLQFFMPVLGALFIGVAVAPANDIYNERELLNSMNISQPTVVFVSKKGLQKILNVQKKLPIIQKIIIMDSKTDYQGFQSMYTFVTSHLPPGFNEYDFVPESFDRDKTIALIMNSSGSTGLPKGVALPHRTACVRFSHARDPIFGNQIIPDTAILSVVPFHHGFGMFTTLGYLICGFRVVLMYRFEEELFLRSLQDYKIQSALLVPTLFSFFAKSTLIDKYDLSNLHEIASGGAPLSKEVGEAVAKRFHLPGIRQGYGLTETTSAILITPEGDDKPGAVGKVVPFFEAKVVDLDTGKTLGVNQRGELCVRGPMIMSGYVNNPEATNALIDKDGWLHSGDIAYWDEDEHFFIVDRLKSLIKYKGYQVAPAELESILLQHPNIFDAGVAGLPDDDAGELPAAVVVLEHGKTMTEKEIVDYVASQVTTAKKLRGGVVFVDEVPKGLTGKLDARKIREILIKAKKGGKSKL
For experiment [10], the system named is Wnt5a (protein binding on small-molecule microarray). The experiment is described as follows: small molecules binding Wnt5a protein – biophysical, small-molecule microarray, 635/667 nm fluorescence, primary screen (AID 1142).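 Also: fluorescence read at 667 nm with signal to noise per printed feature.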 The settings on record: 635 nm fluorescence, higher = more signal.
Experiment [11] is described as follows: ATP-based viability of Huh7 replicon cells – cell-based, CellTiter-Glo luminescence, basal, 48 h, cytotoxicity control for HCV replication inhibitor project, primary screen (AID 1143).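 Also: Huh7 hepatoma cells carrying a hepatitis C replication reporter with no stimulus; test concentration not given here.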 The settings on record: higher = more signal, called active from +8 up or from −8 down. For orientation: Replicon systems follow genome replication, usually without infectious particles.

A short description of experiment [12]: Pseudomonas biofilm growth suppression – PAO1 strain, BacTiter-Glo luminescence, LB-PBS, primary screen (AID 1144). To be noted: P. aeruginosa PAO1 biofilm, 12 h, higher = more signal.
The nature of experiment [13]: basal CRE-LacZ reporter activity in PC12 – cell-based, unstimulated, primary screen (AID 1145). To be noted: no forskolin, luminescence, 4.5 h, higher = more signal, called active from +8 up or from −8 down.
Experiment [14] can be described thus: forskolin-driven CRE-LacZ activity in PC12 – cell-based, CRE-LacZ reporter, forskolin-stimulated, primary screen (AID 1146).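 Also: PC12 cells with 6xCRE LacZ reporter stimulated by forskolin 10 µM; beta-galactosidase reporter signal reflecting CREB driven transcription.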 The settings on record: luminescence, 4.5 h, higher = more signal, called active from +8 up or from −8 down.
The target of experiment [15] is Streptavidin (Streptomyces avidinii) (UniProt P22629). The experiment is described as follows: compounds binding control protein streptavidin – biophysical, small-molecule microarray, 635/667 nm fluorescence, artefact control for SMM compound annotation, primary screen (AID 1147).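 Also: signal reflects streptavidin binding to arrayed compounds as a control protein.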 To be noted: higher = more signal.
Streptavidin (Streptomyces avidinii), sequence (P22629 whole entry, looked up): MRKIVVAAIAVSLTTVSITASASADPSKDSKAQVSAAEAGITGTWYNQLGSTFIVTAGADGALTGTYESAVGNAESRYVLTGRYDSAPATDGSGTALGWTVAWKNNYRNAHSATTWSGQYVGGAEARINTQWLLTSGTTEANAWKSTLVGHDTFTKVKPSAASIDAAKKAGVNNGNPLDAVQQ
Experiment [16] is described as follows: probe aInhba binding on compound microarray – biochemical, small-molecule microarray, 635/667 nm fluorescence, primary screen (AID 1148).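 Also: score merges 667nm spot fluorescence with signal-to-noise for antibody binding to printed compounds.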 To be noted: higher = more signal.
The target in experiment [17] is Torsin-1A (Homo sapiens) (UniProt O14656). The experiment is described as follows: TOR1A wild-type binding on microarray – cell lysate, small-molecule microarray, lysate, 635/667 nm, primary screen (AID 1149). To be noted: COS7 hTOR1A-WT lysate, 635 nm fluorescence, higher = more signal.
Torsin-1A (Homo sapiens), sequence (O14656 whole entry, looked up): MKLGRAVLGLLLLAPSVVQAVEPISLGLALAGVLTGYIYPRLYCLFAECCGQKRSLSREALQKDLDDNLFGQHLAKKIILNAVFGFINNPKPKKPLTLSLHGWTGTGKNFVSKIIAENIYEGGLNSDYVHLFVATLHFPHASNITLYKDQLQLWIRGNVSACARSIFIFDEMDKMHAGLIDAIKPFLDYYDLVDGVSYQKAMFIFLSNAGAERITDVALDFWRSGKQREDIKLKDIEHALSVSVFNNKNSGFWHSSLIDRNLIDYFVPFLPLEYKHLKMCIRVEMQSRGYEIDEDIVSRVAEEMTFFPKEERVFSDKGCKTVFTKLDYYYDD
The target is the same in experiment [18]. The experiment is described as follows: torsin A mutant lysate binding on microarrays – cell lysate, small-molecule microarray, COS7 lysate, 635/667 nm fluorescence, primary screen (AID 1150).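 Also: score pools 667 nm emission and signal to noise measuring lysate protein binding.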 To be noted: COS7 hTOR1A mutant lysate, 635 nm fluorescence, higher = more signal.
The test system of experiment [19] is Sonic hedgehog protein (Shh). The experiment is described as follows: Sonic hedgehog microarray binding compounds – biochemical, small-molecule microarray, 635/667 nm fluorescence, primary screen (AID 1151).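 Also: Shh protein binding to compounds spotted on small-molecule microarray slides; score combines spot fluorescence intensity with signal-to-noise across triplicate slides.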 The settings on record: 635 nm fluorescence, higher = more signal.

Follistatin (Homo sapiens), sequence (P19883 whole entry, looked up): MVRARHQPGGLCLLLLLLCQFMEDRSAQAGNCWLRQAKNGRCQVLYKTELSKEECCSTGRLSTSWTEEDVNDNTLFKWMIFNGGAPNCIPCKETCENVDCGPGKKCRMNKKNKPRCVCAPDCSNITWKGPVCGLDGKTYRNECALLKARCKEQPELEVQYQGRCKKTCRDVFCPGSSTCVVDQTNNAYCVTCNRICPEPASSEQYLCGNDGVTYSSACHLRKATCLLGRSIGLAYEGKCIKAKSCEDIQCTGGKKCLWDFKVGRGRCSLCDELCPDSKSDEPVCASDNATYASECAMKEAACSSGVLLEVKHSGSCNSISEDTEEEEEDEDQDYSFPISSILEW

In the case of `C[C@@H]1C=CCC(=O)OC[C@H](C)C(=O)OC[C@H]2O[C@H]1C=C[C@H]2O`, the composite z-score in [1] was -0.31; in [2], -0.307; in experiment [3], -0.174; in experiment [4], 0.303; in experiment [5], 0.208; in experiment [6], 0.577. The composite z-score with Lefty1 was 0.781; in experiment [8], 0.59; in [10] it was 0.263; in experiment [15] it was -0.392; in [16], -0.105; in the experiment with Torsin-1A (Homo sapiens) [17] it was -0.0292. The figures for the composite z-score (in the experiment with Torsin-1A (Homo sapiens) [18]; in experiment [19]) were 0.188 and 1.09, respectively. Also, the z-score in [7] was 0.328; in [9], -1.1 (inactive); in [11], 0.196 (inactive); in experiment [12], -0.0585 (inactive); in [13], -0.2 (inactive); in experiment [14] it was 0.165 (inactive).
On to `CC(C)=CCCC(C)=CCON=C1C[C@@H](O)[C@@H](O)[C@@H]2[C@@H]3C(=O)N(C[C@@H]4CCCO4)C(=O)[C@@H]3CC[C@@H]12`, for which the composite z-score in [1] stood at 0.875; in experiment [2] it was 1.13; in [3], 0.121; in experiment [4], 0.971; in experiment [5], 1.06; in experiment [6] it was 1.07. Further, the composite z-score is 1.26 in the experiment with Lefty1; 0.59 in [8]; 0.311 in experiment [10]; -0.0996 in experiment [15]; -0.0933 in experiment [16]; 2.06 with Torsin-1A (Homo sapiens) [17]. Further, the composite z-score is 2.01 with Torsin-1A (Homo sapiens) [18] and 1.73 in [19]. Besides, the z-score was -0.26 in experiment [7]; 0.722 (inactive) in experiment [9]; -0.678 (inactive) in [11]; 0.518 (inactive) in experiment [12]; -0.659 (inactive) in experiment [13]; -0.227 (inactive) in [14].
With `Cc1cc(C)c(-c2cc([C@H](C)ON=C3[C@H]4CCn5c(=O)n(-c6ccccc6)c(=O)n5[C@H]4[C@H](O)[C@@H]4O[C@H]34)on2)c(C)c1`, the composite z-score in [1] was -0.286; in experiment [2], 0.748; in experiment [3], 0.422; in experiment [4], 0.382; in experiment [5] it was 0.692; in experiment [6] it was 0.627. The composite z-score in the experiment with Lefty1 is 0.652; in experiment [8], -0.0095; in experiment [10], 0.266; in [15] it was 0.548; in experiment [16], -0.0066; in the experiment with Torsin-1A (Homo sapiens) [17], 0.595. For the same molecule, the composite z-score in the experiment with Torsin-1A (Homo sapiens) [18] is 0.754; in experiment [19], 0.767. In addition, the z-score was 1.32 in experiment [7]; 0.154 (inactive) in [9]; -1.72 (inactive) in experiment [11]; 1.96 (inactive) in experiment [12]; 0.229 (inactive) in [13]; 1.43 (inactive) in experiment [14].
With `CCOC(=O)[C@H](Cc1ccccc1)NC(=O)CCC1CC(OC(=O)NCc2ccc3c(c2)OCO3)CC2(CCCC(COC(=O)NCC(c3ccccc3)c3ccccc3)O2)O1` (stereo not given in full), the composite z-score was found to be 0.98 in experiment [1]; 1.2 in [2]; 0.231 in experiment [3]; 0.0058 in experiment [4]; 0.83 in [5]; 0.555 in experiment [6]. Also, the composite z-score in the experiment on Lefty1 is 0.579; in experiment [8], 0.477; in [10] it was -0.169; in experiment [15] it was 0.0072; in experiment [16], 0.0155; with Torsin-1A (Homo sapiens) [17] it was 0.545. Also, the composite z-score with Torsin-1A (Homo sapiens) [18] came to 0.401; in [19], 1.48. Also, the z-score was 0.803 in experiment [7]; 0.635 (inactive) in experiment [9]; -0.9 (inactive) in experiment [11]; -1.34 (inactive) in experiment [12]; -0.255 (inactive) in experiment [13]; 0.0668 (inactive) in [14].
As for `CN1C(=O)C2C(C1=O)C1C=C(CCCO)C2C(c2ccc(CN3CCCC3)cc2)N1C` (stereo not given), the composite z-score was -0.0122 in experiment [1]; -0.329 in experiment [2]; 0.0551 in [3]; -1.58 in [4]; -0.227 in experiment [5]; -0.052 in experiment [6]. Besides, the composite z-score is -0.0306 in the experiment on Lefty1; -0.236 in [8]; -0.205 in experiment [10]; -0.383 in [15]; -0.157 in experiment [16]; 0.33 with Torsin-1A (Homo sapiens) [17]. Also, the composite z-score in the experiment with Torsin-1A (Homo sapiens) [18] is -0.287; in experiment [19] it was 0.207. The z-score in experiment [7] is -1.01; in experiment [9] it was 0.53 (inactive); in experiment [11], -0.202 (inactive); in [12] it was 0.675 (inactive); in [13] it was -0.0743 (inactive); in [14] it was -0.436 (inactive).
